# A number with no mark means an inactive call.
# Key:
# Assay in all cases: log2 ratio of Biotin-Ahx-Ub-VS probe labelling (fragment/DMSO); higher = less target engagement (more negative = stronger competition), active = hit call of the paper (q ≤ 0.05, log2 ratio ≤ -1)
# Settings in all cases: compound concentration: 200 uM; treatment time: 3 h
# [1] = molecular target: T1, USP19 (UniProt O94966)
# T1 sequence (whole entry): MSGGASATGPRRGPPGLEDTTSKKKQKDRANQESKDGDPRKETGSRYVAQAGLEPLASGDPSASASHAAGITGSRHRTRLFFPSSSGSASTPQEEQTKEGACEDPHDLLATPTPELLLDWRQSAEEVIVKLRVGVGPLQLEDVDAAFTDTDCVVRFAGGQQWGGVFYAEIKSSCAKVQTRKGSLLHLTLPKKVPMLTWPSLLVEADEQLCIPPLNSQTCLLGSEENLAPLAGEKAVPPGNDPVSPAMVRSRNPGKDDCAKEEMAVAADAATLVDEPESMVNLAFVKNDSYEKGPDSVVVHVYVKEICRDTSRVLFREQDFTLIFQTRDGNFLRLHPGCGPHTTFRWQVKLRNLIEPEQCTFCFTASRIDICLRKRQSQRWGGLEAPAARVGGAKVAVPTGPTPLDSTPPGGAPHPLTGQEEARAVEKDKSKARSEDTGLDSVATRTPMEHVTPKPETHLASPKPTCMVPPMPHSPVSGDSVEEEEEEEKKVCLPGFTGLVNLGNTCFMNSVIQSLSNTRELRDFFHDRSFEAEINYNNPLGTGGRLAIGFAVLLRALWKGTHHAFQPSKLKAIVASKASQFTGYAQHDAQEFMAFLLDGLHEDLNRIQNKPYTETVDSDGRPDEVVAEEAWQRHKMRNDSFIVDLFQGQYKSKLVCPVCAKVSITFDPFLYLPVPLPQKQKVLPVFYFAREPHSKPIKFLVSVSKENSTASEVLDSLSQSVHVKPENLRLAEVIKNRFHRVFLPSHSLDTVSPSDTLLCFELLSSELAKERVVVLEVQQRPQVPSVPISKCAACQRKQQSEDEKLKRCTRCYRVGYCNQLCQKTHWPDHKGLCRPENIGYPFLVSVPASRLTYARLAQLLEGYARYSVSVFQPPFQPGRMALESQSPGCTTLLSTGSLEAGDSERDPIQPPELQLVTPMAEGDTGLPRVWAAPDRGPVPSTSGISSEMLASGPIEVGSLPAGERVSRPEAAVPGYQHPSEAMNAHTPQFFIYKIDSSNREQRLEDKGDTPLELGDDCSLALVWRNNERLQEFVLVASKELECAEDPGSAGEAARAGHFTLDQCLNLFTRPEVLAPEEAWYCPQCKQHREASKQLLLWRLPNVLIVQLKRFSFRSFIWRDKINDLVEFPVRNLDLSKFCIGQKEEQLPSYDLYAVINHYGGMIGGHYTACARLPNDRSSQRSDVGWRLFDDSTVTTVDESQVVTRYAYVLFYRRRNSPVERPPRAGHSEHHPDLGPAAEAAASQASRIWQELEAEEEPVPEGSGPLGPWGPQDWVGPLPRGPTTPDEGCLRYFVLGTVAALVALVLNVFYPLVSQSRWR
# Summary of the method: (§1)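 HEK293T lysate (495 µg per sample, in Tris/CHAPS/IGEPAL buffer with protease inhibitors) was treated in triplicate with fragment at 200 µM or with DMSO for 3 h. It was then treated with Biotin-Ahx-Ub-VS (0.5 µM final) for 1 h. Labelled DUBs were NeutrAvidin-enriched, digested with LysC and trypsin, and run by diaPASEF LC-MS/MS. Spectronaut label-free quantities were global-median-normalised. Values are average log2 ratios fragment/DMSO by unpaired t-test, using proteins with ≥2 unique peptides.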
# [2] = molecular target: USP24 (UniProt Q9UPU5)
# Chain of USP24 (Q9UPU5 whole entry): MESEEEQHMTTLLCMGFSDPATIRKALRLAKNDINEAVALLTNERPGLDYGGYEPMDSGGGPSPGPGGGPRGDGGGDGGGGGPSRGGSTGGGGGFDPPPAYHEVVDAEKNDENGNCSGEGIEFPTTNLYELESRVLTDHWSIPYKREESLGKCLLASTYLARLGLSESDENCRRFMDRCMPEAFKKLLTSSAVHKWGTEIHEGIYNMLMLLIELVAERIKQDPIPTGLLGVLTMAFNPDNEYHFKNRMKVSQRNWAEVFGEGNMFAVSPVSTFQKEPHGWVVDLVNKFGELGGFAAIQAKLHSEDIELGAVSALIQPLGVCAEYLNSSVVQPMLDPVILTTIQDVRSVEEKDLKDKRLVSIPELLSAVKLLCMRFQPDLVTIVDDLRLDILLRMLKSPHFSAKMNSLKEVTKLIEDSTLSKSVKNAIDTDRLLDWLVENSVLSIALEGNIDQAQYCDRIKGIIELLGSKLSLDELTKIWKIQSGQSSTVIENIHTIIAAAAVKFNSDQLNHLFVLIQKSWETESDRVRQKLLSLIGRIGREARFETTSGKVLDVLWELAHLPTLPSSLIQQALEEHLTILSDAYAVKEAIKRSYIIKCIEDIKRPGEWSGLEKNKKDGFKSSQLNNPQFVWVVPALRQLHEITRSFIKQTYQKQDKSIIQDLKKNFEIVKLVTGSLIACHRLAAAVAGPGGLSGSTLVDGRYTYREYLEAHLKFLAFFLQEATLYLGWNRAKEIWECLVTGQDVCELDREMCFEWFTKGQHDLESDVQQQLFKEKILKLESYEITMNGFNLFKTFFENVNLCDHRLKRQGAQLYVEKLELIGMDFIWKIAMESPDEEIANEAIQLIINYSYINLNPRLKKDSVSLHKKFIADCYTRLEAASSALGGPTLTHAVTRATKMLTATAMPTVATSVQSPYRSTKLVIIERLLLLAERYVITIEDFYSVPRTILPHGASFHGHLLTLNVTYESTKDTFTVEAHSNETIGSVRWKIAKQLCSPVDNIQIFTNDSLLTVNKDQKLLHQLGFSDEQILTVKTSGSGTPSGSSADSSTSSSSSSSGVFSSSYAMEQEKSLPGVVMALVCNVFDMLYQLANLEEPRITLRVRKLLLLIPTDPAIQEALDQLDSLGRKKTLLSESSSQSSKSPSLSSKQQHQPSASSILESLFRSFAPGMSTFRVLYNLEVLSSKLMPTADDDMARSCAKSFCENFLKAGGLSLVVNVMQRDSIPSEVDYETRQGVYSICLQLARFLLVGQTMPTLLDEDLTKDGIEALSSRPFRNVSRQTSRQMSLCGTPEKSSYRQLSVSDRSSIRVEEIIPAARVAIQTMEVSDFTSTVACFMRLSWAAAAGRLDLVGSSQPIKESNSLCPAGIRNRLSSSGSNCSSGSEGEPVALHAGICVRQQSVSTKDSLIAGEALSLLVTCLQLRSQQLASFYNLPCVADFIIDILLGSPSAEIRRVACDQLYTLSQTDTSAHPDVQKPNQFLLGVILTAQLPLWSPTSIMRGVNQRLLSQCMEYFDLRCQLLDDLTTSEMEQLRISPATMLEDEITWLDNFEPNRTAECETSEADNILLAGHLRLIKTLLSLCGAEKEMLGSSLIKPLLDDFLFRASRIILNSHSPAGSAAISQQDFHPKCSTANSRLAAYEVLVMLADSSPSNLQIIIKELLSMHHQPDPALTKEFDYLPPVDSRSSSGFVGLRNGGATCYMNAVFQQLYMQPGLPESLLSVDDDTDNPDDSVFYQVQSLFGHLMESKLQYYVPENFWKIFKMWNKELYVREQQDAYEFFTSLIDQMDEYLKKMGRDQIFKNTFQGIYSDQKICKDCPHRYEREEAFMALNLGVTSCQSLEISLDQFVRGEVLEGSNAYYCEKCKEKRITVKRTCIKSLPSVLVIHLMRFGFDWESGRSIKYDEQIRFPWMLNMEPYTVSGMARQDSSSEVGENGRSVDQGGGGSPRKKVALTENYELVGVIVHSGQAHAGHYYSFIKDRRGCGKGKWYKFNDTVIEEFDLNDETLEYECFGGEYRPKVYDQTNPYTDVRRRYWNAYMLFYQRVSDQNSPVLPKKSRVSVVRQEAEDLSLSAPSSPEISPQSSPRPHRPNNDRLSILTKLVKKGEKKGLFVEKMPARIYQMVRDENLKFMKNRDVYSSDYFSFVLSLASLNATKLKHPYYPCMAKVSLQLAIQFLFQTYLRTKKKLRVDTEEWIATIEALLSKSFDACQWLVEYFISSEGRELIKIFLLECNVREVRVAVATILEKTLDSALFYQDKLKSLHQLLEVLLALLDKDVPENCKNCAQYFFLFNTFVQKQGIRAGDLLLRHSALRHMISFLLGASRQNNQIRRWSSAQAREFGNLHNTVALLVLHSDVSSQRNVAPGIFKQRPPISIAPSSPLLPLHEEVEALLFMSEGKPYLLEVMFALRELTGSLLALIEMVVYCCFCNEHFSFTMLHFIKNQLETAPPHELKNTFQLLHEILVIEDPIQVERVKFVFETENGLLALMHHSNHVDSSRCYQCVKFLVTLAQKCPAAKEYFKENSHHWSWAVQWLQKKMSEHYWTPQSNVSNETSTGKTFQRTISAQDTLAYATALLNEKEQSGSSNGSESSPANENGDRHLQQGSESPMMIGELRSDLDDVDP
# Summary of the method: as §1
# [3] = molecular target: T2, USP25 (UniProt Q9UHP3)
# T2 sequence (whole entry): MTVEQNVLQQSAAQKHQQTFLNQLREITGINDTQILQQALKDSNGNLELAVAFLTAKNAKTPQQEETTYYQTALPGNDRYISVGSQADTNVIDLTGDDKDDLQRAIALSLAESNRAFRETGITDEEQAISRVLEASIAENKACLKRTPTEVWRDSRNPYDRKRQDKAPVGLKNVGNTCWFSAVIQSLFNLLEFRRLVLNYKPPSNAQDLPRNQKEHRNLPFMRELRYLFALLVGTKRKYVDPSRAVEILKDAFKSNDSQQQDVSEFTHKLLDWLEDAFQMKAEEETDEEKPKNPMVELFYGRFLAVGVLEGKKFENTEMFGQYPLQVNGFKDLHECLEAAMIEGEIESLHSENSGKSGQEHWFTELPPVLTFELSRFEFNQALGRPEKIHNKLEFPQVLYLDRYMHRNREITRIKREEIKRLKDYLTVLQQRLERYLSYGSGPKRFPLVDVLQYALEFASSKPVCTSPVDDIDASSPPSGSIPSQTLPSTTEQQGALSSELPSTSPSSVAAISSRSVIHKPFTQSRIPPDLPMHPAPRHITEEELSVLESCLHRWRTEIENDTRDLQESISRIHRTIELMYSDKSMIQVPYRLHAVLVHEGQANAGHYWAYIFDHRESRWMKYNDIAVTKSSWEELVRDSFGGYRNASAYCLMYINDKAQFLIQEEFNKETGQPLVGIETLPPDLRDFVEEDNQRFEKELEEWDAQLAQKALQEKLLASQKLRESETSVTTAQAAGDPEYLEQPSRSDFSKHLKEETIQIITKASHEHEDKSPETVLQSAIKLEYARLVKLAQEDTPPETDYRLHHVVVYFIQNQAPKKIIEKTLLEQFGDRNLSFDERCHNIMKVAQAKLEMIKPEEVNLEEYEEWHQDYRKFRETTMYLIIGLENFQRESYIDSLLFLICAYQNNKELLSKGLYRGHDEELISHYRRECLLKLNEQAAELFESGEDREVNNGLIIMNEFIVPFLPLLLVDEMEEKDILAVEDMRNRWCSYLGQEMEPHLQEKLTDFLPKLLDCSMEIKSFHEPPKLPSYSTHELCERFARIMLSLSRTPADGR
# Summary of the method: as §1
# [4] = molecular target: T3, USP28 (UniProt Q96RU2)
# T3 sequence (whole entry): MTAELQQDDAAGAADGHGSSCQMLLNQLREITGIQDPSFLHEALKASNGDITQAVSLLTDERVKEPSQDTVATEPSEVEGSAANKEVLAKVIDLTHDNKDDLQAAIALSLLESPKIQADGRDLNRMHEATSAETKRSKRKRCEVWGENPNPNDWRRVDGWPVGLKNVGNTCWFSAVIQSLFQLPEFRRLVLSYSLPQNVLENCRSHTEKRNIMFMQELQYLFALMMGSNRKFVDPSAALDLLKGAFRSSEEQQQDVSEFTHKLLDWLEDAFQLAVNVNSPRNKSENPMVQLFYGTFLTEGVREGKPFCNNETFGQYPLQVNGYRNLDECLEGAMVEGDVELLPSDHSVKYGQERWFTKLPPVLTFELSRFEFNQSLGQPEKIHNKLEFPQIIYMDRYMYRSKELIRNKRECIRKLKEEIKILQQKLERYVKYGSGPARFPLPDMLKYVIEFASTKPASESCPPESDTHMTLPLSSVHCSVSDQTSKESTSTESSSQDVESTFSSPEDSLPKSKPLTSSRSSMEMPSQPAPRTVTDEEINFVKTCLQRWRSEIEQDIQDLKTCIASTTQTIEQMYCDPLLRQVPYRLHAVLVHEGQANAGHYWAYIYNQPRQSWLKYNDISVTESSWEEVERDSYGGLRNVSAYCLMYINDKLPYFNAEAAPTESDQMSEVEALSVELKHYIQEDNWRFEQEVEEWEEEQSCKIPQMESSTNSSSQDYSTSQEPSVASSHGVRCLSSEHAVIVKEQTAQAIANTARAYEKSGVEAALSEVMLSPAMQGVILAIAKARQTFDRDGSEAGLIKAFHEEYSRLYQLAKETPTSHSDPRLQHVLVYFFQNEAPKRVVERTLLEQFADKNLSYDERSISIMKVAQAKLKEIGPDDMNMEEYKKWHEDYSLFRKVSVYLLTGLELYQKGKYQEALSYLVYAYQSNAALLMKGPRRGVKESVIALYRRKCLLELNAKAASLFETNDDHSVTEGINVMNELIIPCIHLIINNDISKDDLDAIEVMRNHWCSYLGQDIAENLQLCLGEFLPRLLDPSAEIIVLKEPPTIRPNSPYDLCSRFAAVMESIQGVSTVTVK
# Summary of the method: as §1
smiles,measurement,setting,value
O=C(CCl)Nc1cccc(C(=O)N2CCSCC2)c1,log2 ratio of Biotin-Ahx-Ub-VS probe labelling,[1],-0.239
same,log2 ratio of Biotin-Ahx-Ub-VS probe labelling,[2],-0.522
same,log2 ratio of Biotin-Ahx-Ub-VS probe labelling,[3],-1.17 (active)
same,log2 ratio of Biotin-Ahx-Ub-VS probe labelling,[4],-0.818

# Reference: the supplement of paper PMC11732987, “Enantioselective OTUD7B fragment discovery through chemoproteomics screening and high-throughput optimisation” (Communications Chemistry, 2025)
